# D1 antag: human D1 dopamine receptor antagonism. P21728. HEK293 TREx D1 cells, calcium flux, dopamine EC80; active compounds read low. activity change, negative = inhibition, % at 10 µM. actives 3.2% (n = 360,000); in the data active = activity change below about -30%
# Target sequence (P21728 whole entry, looked up): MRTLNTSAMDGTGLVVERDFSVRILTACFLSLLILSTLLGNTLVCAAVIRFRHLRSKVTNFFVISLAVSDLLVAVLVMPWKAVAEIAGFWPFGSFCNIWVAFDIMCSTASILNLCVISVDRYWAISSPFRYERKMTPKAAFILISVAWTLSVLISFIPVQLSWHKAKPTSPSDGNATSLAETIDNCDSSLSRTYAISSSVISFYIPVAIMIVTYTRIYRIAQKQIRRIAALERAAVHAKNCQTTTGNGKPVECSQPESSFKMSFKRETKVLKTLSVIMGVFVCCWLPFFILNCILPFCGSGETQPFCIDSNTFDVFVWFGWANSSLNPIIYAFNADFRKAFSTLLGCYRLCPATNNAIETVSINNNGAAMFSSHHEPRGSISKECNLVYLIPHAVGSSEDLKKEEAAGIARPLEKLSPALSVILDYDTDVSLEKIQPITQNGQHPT
#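 Allosteric or orthosteric antagonism assessed as attenuation of the calcium response to EC80 dopamine, added 180 s after compound, in induced HEK293 Trex D1 cells loaded with no-wash calcium dye.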
# BCR signal inh: chronic active BCR signaling inhibition; Potency, µM (titrated, usually from 46.1 µM), actives largely listed as inhibitors; actives 0.05% (n = 340,000); ABC-DLBCL IkBa-CBG/CBR reporter, luminescence ratio, 4 h; AID 493014; active = well fitted inhibition curve with a large enough effect in the signal ratio, with a control signal flat, not every such curve was filed as active; inconclusive = small, poorly fitted or top-dose-only effect, or effect the other way, or a change in a side signal; the % refers to the signal ratio
#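 Concentration-response series (up to 46 uM) were applied to TMD8 dual-reporter cells for 4 h at 37C with doxycycline. Green/red ratio, after filter-overlap correction, defined %Activity; red signal alone was normalised to basal cells and zero luminescence.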
# DRD3 antagonist: D3 dopamine receptor (human) antagonism | P35462 | D3R cells, DiscoveRx beta-arrestin luminescence, antagonist mode; active compounds read low | max response, negative = inhibition, % | actives 2.5% (n = 360,000); in the data active = max response below about -50%; inconclusive = no clear call, values can overlap the other calls
#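 Cells expressing the human receptor were seeded at 1500 cells/well, incubated overnight at 37 degrees C in 5% CO2, then exposed to library compounds with dopamine controls for 90 minutes at 37 degrees C before luminescent detection.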
# D1 ag: activates the human D1 dopamine receptor | HEK293 T-REx D1 cells, calcium flux, agonist mode | activation, % at 2 µM | actives 1% (n = 360,000); in the data active = activation above about 30%
#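 Tetracycline-induced HEK293 TREx D1 cells, force-coupled to calcium signalling, were dye-loaded with a no-wash calcium kit. Compound was pin-added after a 10 s baseline. Fluorescence was read kinetically at 1 cycle/s for 180 s, with calcium rises flagged as agonism.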
# D3 ag: D3 dopamine receptor (human) agonism; P35462; D3R DiscoveRx beta-arrestin cells, luminescence, 90 min; max activation, %; actives 0.58% (n = 410,000); AID 652048; in the data active = max activation above about 30%
#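 Cells at 1500/well, incubated overnight, then treated with pinned compounds (dopamine as control) for 90 min at 37 degrees C. DiscoveRx reagent added for 30 - 60 minutes at room temperature; luminescence read.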
# D1 potentiator: human D1 dopamine receptor positive modulation. actives 0.036% (n = 360,000). HEK293 TREx D1 cells, calcium flux, dopamine EC20 potentiation. potentiation, % at 10 µM; in the data active = potentiation above about 30%
# Numbers stand for hits; - = inactive; ? = inconclusive; . = no result shown. The list is not random: actives were taken first. Their share in the collection is about 6%.
SMILES,D1 antag,BCR signal inh,DRD3 antagonist,D1 ag,D3 ag,D1 potentiator
CCCN1CCN(c2nc3c([nH]2)c(=N)ncn3CC(O)CO)CC1 (centres undefined),-,-,-,-,-,-
CCOC(=O)C1(CCc2ccccc2)CCN(Cc2cc(OC)c(OC)cc2OC)CC1,-36.7,-,-,-,-,-
CCC1CCCCN1CCCNC(=O)CN1C(=O)COc2ccc(S(=O)(=O)N3CCOCC3)cc21 (centres undefined),-38.0,-,-,-,-,-
Cc1cc(C)c2c(n1)SCCN2C(=O)Nc1ccc(C(=O)Nc2cc(Cl)ccc2C)cc1,-32.7,.,.,-,-,-
O=S(=O)(NCCS(=O)(=O)N1CCN(c2cccc(Cl)c2)CC1)c1ccc(F)cc1,-,.,.,-,-,-
Cc1ccc(Nc2cc(C)c3c(O)cccc3n2)cc1C,-49,?,-,35,-,-
COc1cccc(C(C#N)N2CCCCC2)c1O (centres undefined),-,-,-73.6,-,-,-
CCCc1cc(C(=O)Cc2ccc(C(=O)OCC)o2)c(O)cc1O,-,-,-,-,-,-
COc1ccc(C)cc1NC(=O)c1ccc(=O)n(Cc2ccccc2)c1,.,-,.,-,-,-
Cc1cc(C)n2nc(SCC(=O)N/N=C/c3cccc(Br)c3)nc2n1,-,.,-,-,-,-
Cc1nn2c(C)c(C(=O)NC(C)(C)C)cnc2c1-c1ccc(F)cc1,-,.,.,-,-,-
COc1ccc(Nc2nc3ccccc3n3nnnc23)cc1,-,?,-90,-,-,-
Cc1cccc(Cn2c(COc3ccc(Cl)cc3)nc3ccccc32)c1,-,.,.,32.4,-,-
O=C(C(O)c1ccccc1)N1CCN(S(=O)(=O)c2ccc(OC(F)(F)F)cc2)CC1 (centres undefined),.,.,-,.,-,.
O=C(O)c1ccccc1-c1c2cc(I)c(=O)c(I)c-2oc2c(I)c(O)c(I)cc12,.,.,-62,.,-,.
O=C1[C@@H]2C(c3ccc(F)cc3)=NO[C@@H]2C(=O)N1Cc1ccccc1,-,-,-,-,-,-
COc1ccc(-c2cn[nH]c2C)cc1,-36.5,?,-,-,-,-
Brc1cccc(OCCN2CCCCC2)c1,-,-,-92,-,-,-
CC(C)(Cc1ccccc1)NC(=O)C(=O)c1cn(CC(=O)N2CCOCC2)c2ccccc12,-,-,-70,-,-,-
COc1ccc(Nc2c(-c3ccc(Cl)cc3)nc3cnccn23)cc1OC,-,.,.,-,-,-
CCOC(=O)CC(NC(=O)Cn1nnc(-c2ccccc2F)n1)c1ccc(OC)cc1 (centres undefined),-,-,-,-,-,-
COc1ccc(CNC(=O)CS(=O)(=O)Cc2nc(-c3ccc(OC)cc3)oc2C)cc1,-,-,-,-,-,-
Cc1nc2ccccc2n1CCOc1ccccc1,-42,-,-,-,-,-
O=C(Cc1c(F)cccc1Cl)N1CCOCC1,-35.6,?,-,-,-,-
Cc1cccc(NC(=S)NNC(=O)c2nn(C)cc2Cl)c1,-,?,-99,-,-,-
SMILES,D1 antag,BCR signal inh,DRD3 antagonist,D1 ag,D3 ag,D1 potentiator
C=CC[C@@H](CC(=O)N[C@@H](CO)Cc1ccccc1)C(=O)NC[C@@H](OC(=O)[C@@H](CC=C)Cc1ccc(F)cc1)c1ccccc1,.,-,-,.,-,.
Cc1cccc2cc(C#N)c(SCC(=O)Nc3ccccc3N3CCOCC3)nc12,-,-,-,-,-,-
CCc1ccccc1OC[C@@H](O)CN[C@H]1CCCc2ccccc21,-52,?,-53,97,-,-
CCOc1cc(NC(=O)C2CCCCC2)c(OCC)cc1NC(=O)c1ccccn1,-,-,-,-,49,-
COC(=O)c1c(NC(=O)Cc2coc3cc(C)cc(C)c23)sc2c1CCC2,-,.,.,-,-,-
CCOC(=O)c1ccc(NC(=O)CSc2nnnn2C2CCCCC2)cc1,-,?,-,-,-,-
COc1ccc(OC)c(NC(=O)Cn2c(=O)n(-c3cccc(C)c3)c(=O)c3c2c2cc(C)ccc2n3C)c1,-,.,.,-,-,-
Cc1ccc(C)c(CN2C(=O)c3ccccc3S(=O)(=O)c3ccc(C(=O)N4CCOCC4)cc32)c1,-,.,.,-,-,-
Nc1nc(N2CCN(C/C=C/c3ccccc3)CC2)nc2ccccc12,-50,?,-64,40,-,-
Cc1ccc(-c2onc(C)c2C)cc1S(=O)(=O)N1CCCCC1,-,.,.,-,-,-

# Screening results from PubChem BioAssay.
